The record followed here is PubChem BioAssay AID463173 (ICCB-Longwood Screening Facility, Harvard Medical School, 2010).

Among all 52,000 compounds or so, about 4,300 (8.3%) were called active. Only a selection was taken, and actives are over-represented in it overall. Unmarked numbers belong to inactive results. No stated cut-off is given here; in the data, active means survival mostly below about 52% (no sharp cut-off); inactive means mostly above about 56%.

The assay concerns DeltatarO mutant. Kind of assay: growth inhibition of S. aureus wild type versus tarO mutant, primary screen, teichoic acid synthesis inhibitors, RN4220, OD600 (AID 463173). The following applies: OD600, 18 h, active compounds read low, screened at 18.75 µg/mL (by protocol).
In the case of `Cc1ccc2cccc(NC(=O)c3ccc(-c4cc(Cl)ccc4Cl)o3)c2n1`, the survival was 71%.

As to `CC(=O)NC(Cc1cccc(C)c1)C(=O)NC1CCN(c2nc(C)cc(C)c2C#N)CC1` (stereo unspecified), the survival is 97%.

For `CCOC(=O)c1ccc(NC(=O)CN2C(=O)C(C)(C)c3ccccc32)cc1`, the survival is 115%.

Turning to `Cc1csc2nc(-c3cccc(NC(=O)c4c(F)cccc4F)c3)cn12`, the survival is 128%.

As to `CC(=O)N1CCCC1c1nc2ccccc2n1Cc1cccc(C)c1` (stereo unspecified), the survival was 72%.

Take `Cc1ccc2c(c1)c(=O)c1ccccc1n2CCCC(=O)Nc1ccc(F)cc1F`: the survival was 49% (active).

Consider `Cc1cccc(Cc2c(C)nc3nc(SCC(=O)NCc4ccc(F)cc4)nn3c2C)c1`, for which the survival is 56%.

`CCSc1nnc2c(n1)OC(c1ccc(C)cc1)N(C(C)=O)c1ccccc1-2` (stereo unspecified): the survival was 55%.

Turning to `Cc1ccc(NC(=O)c2cnc(SCC(=O)Nc3cc(C)on3)n(C)c2=O)cc1`, the survival is 88%.

`Cc1cc2[nH]c(=O)c(=O)[nH]c2cc1S(=O)(=O)Nc1ccc(OC(F)(F)F)cc1`: the survival is 67%.

As to `Cc1cc(-n2c(C)nc3ccccc3c2=O)ccc1NC(=O)c1ccccc1[N+](=O)[O-]`, the survival is 69%.

Regarding `Cc1c(NC(=O)C(C)(C)Oc2ccc(Cl)cc2)cccc1-c1nc2ccccc2o1`, the survival was 2% (active).

`COc1ccc(C(=O)Nc2nc3nc(C)c(Cl)c(=O)n3[nH]2)cc1`: the survival was 100%.

`CCOc1cc(CNc2ccc(O)cc2)cc(Br)c1OCc1ccccc1`: the survival is 3% (active).

Regarding `CCOc1ccc(C(CC(=O)Nc2cc(C)c(Cl)cc2OC)N2Cc3ccccc3C2=O)cc1OC` (stereo unspecified), the survival was 70%.

Take `COc1c(C)cccc1C(=O)Nc1cccc2ccc(C)nc12`: the survival was -1% (active).

For the compound `Cc1cccc(Cc2c(C)nc3nc(SCc4cccc(F)c4)nn3c2C)c1`, the survival is 78%.

On to `Cc1nc(N2CCOCC2)c2c(C(=O)NCCc3ccccc3)c(C)oc2n1`, for which the survival is 0% (active).

For `CCSc1nc2ccccc2c(OCc2ccc(Cl)cc2)c1C(=O)OC`, the survival was 98%.

For the compound `CCc1[nH]nc2c1C1(C(=O)N(CC)c3ccccc31)C(C#N)=C(N)O2` (stereo unspecified), the survival was 78%.

`COc1ccc(OC)c(NC(=O)CSC2=Nc3ccccc3C3=NC(CC(=O)NCc4ccco4)C(=O)N23)c1` (stereo unspecified): the survival was 99%.

For the compound `O=c1c2sc3ccccc3c2n(Cc2ccc(F)cc2)c(=O)n1Cc1ccco1`, the survival was 79%.

`CC(C)Cc1ccc(S(=O)(=O)Nc2cc3c(cc2N2CCOCC2)n(C)c(=O)c(=O)n3C)cc1`: the survival is 79%.

With `CCOc1ccc(Nc2nc3cc(Cl)c(Cl)cc3nc2-n2nc(C)cc2C)cc1`, the survival is 87%.

As to `CC(C)(C)c1ccc(S(=O)(=O)N2CCC(c3ccncc3)CC2)cc1`, the survival is 109%.

`CCOC(=O)c1cc2c(=O)n3ccccc3nc2n(CCOC)c1=NC(=O)c1cc2ccccc2o1`: the survival was 58%.

Turning to `Cc1ccc(CCNc2nc3ccccc3c3nc(-c4ccccc4)nn23)cc1`, the survival was 44% (active).

For `Cc1ccc(NC(=O)CCNS(=O)(=O)c2ccc3c(c2)CCN3C(=O)C2CC2)c(Cl)c1`, the survival is 83%.

Consider `Cc1cc(Nc2ccccc2F)n2nc(Cc3ccc(Cl)cc3)nc2n1`, for which the survival is 44% (active).

`COc1cc2c(cc1OC)C(c1ccc(F)cc1)N(c1ccc(F)cc1)C(=O)C2` (stereo unspecified): the survival is 105%.

For `COC(=O)c1ccc(NC(=O)CN(C)S(=O)(=O)c2ccc3c(c2)CCCC(=O)N3)cc1`, the survival was 79%.
